# Measured values published in the supplement of paper PMC10037445.
# In all, about 2,900 compounds were measured (“NF-kB SEAP reporter activity, fold change vs agonist alone”: median about 0.99, highest 2% from about 2.6 on). The entries come from a sample that favours the highest values as a whole.
# How the values were obtained:
# RAW-Dual [1] = assay: NF-kB SEAP reporter activity, fold change vs agonist alone; higher = enhanced NF-kB activity
# Method in brief: (§1)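 RAW-Dual macrophages were seeded in DMEM at 50,000 cells/well in 384-well plates, given 50 nL of library stock by pin tool, and given a PRR agonist 1 h later. Plates were held at 37 °C, 5% CO2 for 20 hours, after which supernatant was read for IRF by QuantiLuc luminescence and for NF-κB by QuantiBlue absorbance at 620 nm. Reporter activity is expressed as fold change over wells that received agonist alone. A well was called cytotoxic when IncuCyte confluency fell below 70% of agonist controls in both mask sets.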
# RAW-Dual [2] = assay: NF-kB SEAP reporter activity, fold change vs agonist alone; cytotoxicity flag (confluency mask): not cytotoxic; higher = enhanced NF-kB activity
# Method in brief: as §1
# RAW-Dual [3] = assay: NF-kB SEAP reporter activity, fold change vs agonist alone; cytotoxicity flag (confluency mask): cytotoxic (confluency <70% of control); higher = enhanced NF-kB activity
# Method in brief: as §1
# [4] = library stock concentration (final ~1000-fold dilution): 10 mM, cytotoxicity flag (confluency mask): cytotoxic (confluency <70% of control), agonist: Imiquimod (TLR7) […]
# [5] = library stock concentration (final ~1000-fold dilution): 10 mM, cytotoxicity flag (confluency mask): cytotoxic (confluency <70% of control), agonist: MPLA (TLR4) […]
# [6] = agonist: ODN 1826 (TLR9) 0.5 ug/mL
# [7] = agonist: Pam2CSK4 (TLR2/6) 0.1 ug/mL
# [8] = agonist: Pam3CSK4 (TLR2/1) 0.1 ug/mL
# [9] = library stock concentration (final ~1000-fold dilution): 10 mM, cytotoxicity flag (confluency mask): not cytotoxic, agonist: Imiquimod (TLR7) […]
# [10] = library stock concentration (final ~1000-fold dilution): 10 mM, cytotoxicity flag (confluency mask): not cytotoxic, agonist: MPLA (TLR4) […]
compound,measurement,setting,value
CN(C)CCCn1cc(C2=C(c3c[nH]c4ccccc34)C(=O)NC2=O)c2ccccc21,NF-kB SEAP reporter activity,RAW-Dual [1]; [4],1.13
same,NF-kB SEAP reporter activity,RAW-Dual [1]; [5],1.59
COc1ccc2c(c1)c(C1=C(c3c[nH]c4ccccc34)C(=O)NC1=O)cn2CCCN(C)C,NF-kB SEAP reporter activity,RAW-Dual [1]; [4],2.44
same,NF-kB SEAP reporter activity,RAW-Dual [1]; [5],1.71
Cc1ncc(NC(=O)c2cccc(C(F)(F)F)c2)cc1-c1cnc(OC2CCOCC2)c(N2CCOCC2)c1 (library stock concentration (final ~1000-fold dilution): 10 mM),NF-kB SEAP reporter activity,RAW-Dual [2]; agonist: LPS (TLR4) 0.1 ug/mL,1.31
same,NF-kB SEAP reporter activity,RAW-Dual [2]; [6],0.938
same,NF-kB SEAP reporter activity,RAW-Dual [2]; [7],0.495
same,NF-kB SEAP reporter activity,RAW-Dual [2]; [8],0.711
Cc1ncc(NC(=O)c2cccc(C(F)(F)F)c2)cc1-c1cnc(OC2CCOCC2)c(N2CCOCC2)c1,NF-kB SEAP reporter activity,RAW-Dual [1]; [9],0.898
same,NF-kB SEAP reporter activity,RAW-Dual [1]; [10],1.04
Cc1cc(C)c2c(c1)C(N(Cc1cc(C(F)(F)F)cc(C(F)(F)F)c1)c1nnn(C)n1)CCCN2CC1CCC(C(=O)O)CC1 (centres undefined) (library stock concentration (final ~1000-fold dilution): 10 mM),NF-kB SEAP reporter activity,RAW-Dual [2]; agonist: LPS (TLR4) 0.1 ug/mL,0.632
same,NF-kB SEAP reporter activity,RAW-Dual [2]; [6],0.635
same,NF-kB SEAP reporter activity,RAW-Dual [2]; [7],0.484
same,NF-kB SEAP reporter activity,RAW-Dual [2]; [8],0.444
Cc1cc(C)c2c(c1)C(N(Cc1cc(C(F)(F)F)cc(C(F)(F)F)c1)c1nnn(C)n1)CCCN2CC1CCC(C(=O)O)CC1 (centres undefined),NF-kB SEAP reporter activity,RAW-Dual [1]; [9],0.911
same,NF-kB SEAP reporter activity,RAW-Dual [1]; [10],1.14
CC(C)CC(NC(=O)C(NC(=O)c1cccc(-c2ccccc2)n1)C(C)O)B(O)O (centres undefined),NF-kB SEAP reporter activity,RAW-Dual [1]; [9],2.29
same,NF-kB SEAP reporter activity,RAW-Dual [1]; [10],0.997
CC(C)CC(NC(=O)C(NC(=O)c1cccc(-c2ccccc2)n1)C(C)O)B(O)O (centres undefined) (library stock concentration (final ~1000-fold dilution): 10 mM),NF-kB SEAP reporter activity,RAW-Dual [2]; agonist: LPS (TLR4) 0.1 ug/mL,0.629
same,NF-kB SEAP reporter activity,RAW-Dual [2]; [6],1.53
same,NF-kB SEAP reporter activity,RAW-Dual [2]; [7],0.976
same,NF-kB SEAP reporter activity,RAW-Dual [2]; [8],0.594
CCOC(=O)/C=C/c1ccc(O)c(OC)c1 (library stock concentration (final ~1000-fold dilution): 10 mM),NF-kB SEAP reporter activity,RAW-Dual [2]; agonist: LPS (TLR4) 0.1 ug/mL,0.998
same,NF-kB SEAP reporter activity,RAW-Dual [2]; [6],1.03
same,NF-kB SEAP reporter activity,RAW-Dual [2]; [7],0.959
same,NF-kB SEAP reporter activity,RAW-Dual [2]; [8],1.07
CCOC(=O)/C=C/c1ccc(O)c(OC)c1,NF-kB SEAP reporter activity,RAW-Dual [1]; [9],1.08
same,NF-kB SEAP reporter activity,RAW-Dual [1]; [10],1.2
COc1ncc(-c2ccc3nccc(-c4ccnnc4)c3c2)cc1NS(=O)(=O)c1ccc(F)cc1F,NF-kB SEAP reporter activity,RAW-Dual [1]; [9],0.912
same,NF-kB SEAP reporter activity,RAW-Dual [1]; [10],0.957
COc1cc2nccc(Oc3ccc(NC(=O)Nc4ccc(F)cc4F)c(F)c3)c2cc1OC,NF-kB SEAP reporter activity,RAW-Dual [1]; [4],0.799
same,NF-kB SEAP reporter activity,RAW-Dual [1]; [5],0.975
COc1cc2nccc(Oc3ccc(NC(=O)Nc4ccc(F)cc4F)c(F)c3)c2cc1OC (library stock concentration (final ~1000-fold dilution): 10 mM),NF-kB SEAP reporter activity,RAW-Dual [3]; agonist: LPS (TLR4) 0.1 ug/mL,0.806
same,NF-kB SEAP reporter activity,RAW-Dual [3]; [6],0.587
same,NF-kB SEAP reporter activity,RAW-Dual [3]; [7],0.463
same,NF-kB SEAP reporter activity,RAW-Dual [3]; [8],0.717
COc1ncc(-c2ccc3nccc(-c4ccnnc4)c3c2)cc1NS(=O)(=O)c1ccc(F)cc1F (library stock concentration (final ~1000-fold dilution): 10 mM),NF-kB SEAP reporter activity,RAW-Dual [2]; agonist: LPS (TLR4) 0.1 ug/mL,6.18
same,NF-kB SEAP reporter activity,RAW-Dual [2]; [6],0.959
same,NF-kB SEAP reporter activity,RAW-Dual [2]; [7],2.26
same,NF-kB SEAP reporter activity,RAW-Dual [2]; [8],0.801
CC1CNCCCN1S(=O)(=O)c1cccc2cncc(F)c12.Cl.O.O (centres undefined) (library stock concentration (final ~1000-fold dilution): 10 mM),NF-kB SEAP reporter activity,RAW-Dual [2]; agonist: LPS (TLR4) 0.1 ug/mL,1.11
same,NF-kB SEAP reporter activity,RAW-Dual [2]; [6],0.99
same,NF-kB SEAP reporter activity,RAW-Dual [2]; [7],1.27
same,NF-kB SEAP reporter activity,RAW-Dual [2]; [8],1.5
CC1CNCCCN1S(=O)(=O)c1cccc2cncc(F)c12.Cl.O.O (centres undefined),NF-kB SEAP reporter activity,RAW-Dual [1]; [9],1.01
same,NF-kB SEAP reporter activity,RAW-Dual [1]; [10],1.08
COC(=O)NC(C(=O)N1CCCC1c1ncc(-c2ccc(-c3ccc(-c4cnc(C5CCCN5C(=O)C(NC(=O)OC)C(C)C)[nH]4)cc3)cc2)[nH]1)C(C)C.Cl.Cl (centres undefined),NF-kB SEAP reporter activity,RAW-Dual [1]; [10],1.76
COC(=O)NC(C(=O)N1CCCC1c1ncc(-c2ccc(-c3ccc(-c4cnc(C5CCCN5C(=O)C(NC(=O)OC)C(C)C)[nH]4)cc3)cc2)[nH]1)C(C)C.Cl.Cl (centres undefined) (library stock concentration (final ~1000-fold dilution): 10 mM),NF-kB SEAP reporter activity,RAW-Dual [2]; agonist: LPS (TLR4) 0.1 ug/mL,1.85
same,NF-kB SEAP reporter activity,RAW-Dual [2]; [6],0.91
same,NF-kB SEAP reporter activity,RAW-Dual [2]; [7],1.02
same,NF-kB SEAP reporter activity,RAW-Dual [2]; [8],0.606
CC(C)CN(CC(O)C(Cc1ccccc1)NC(=O)OC1CCOC1)S(=O)(=O)c1ccc(N)cc1 (centres undefined),NF-kB SEAP reporter activity,RAW-Dual [1]; [9],1.3
same,NF-kB SEAP reporter activity,RAW-Dual [1]; [10],1.6
CC(C)CN(CC(O)C(Cc1ccccc1)NC(=O)OC1CCOC1)S(=O)(=O)c1ccc(N)cc1 (centres undefined) (library stock concentration (final ~1000-fold dilution): 10 mM),NF-kB SEAP reporter activity,RAW-Dual [2]; agonist: LPS (TLR4) 0.1 ug/mL,1.41
same,NF-kB SEAP reporter activity,RAW-Dual [2]; [6],1.74
same,NF-kB SEAP reporter activity,RAW-Dual [2]; [7],1.45
same,NF-kB SEAP reporter activity,RAW-Dual [2]; [8],1.32
CC1CCOC2Cn3cc(C(=O)NCc4ccc(F)cc4F)c(=O)c(O)c3C(=O)N12 (centres undefined),NF-kB SEAP reporter activity,"RAW-Dual [1]; library stock concentration (final ~1000-fold dilution): 2 mM, cytotoxicity flag (confluency mask): not cytotoxic, agonist: MPLA (TLR4) […]",0.994
same,NF-kB SEAP reporter activity,RAW-Dual [1]; [9],1.18
same,NF-kB SEAP reporter activity,RAW-Dual [1]; [10],0.999
CC1CCOC2Cn3cc(C(=O)NCc4ccc(F)cc4F)c(=O)c(O)c3C(=O)N12 (centres undefined) (library stock concentration (final ~1000-fold dilution): 10 mM),NF-kB SEAP reporter activity,RAW-Dual [2]; agonist: LPS (TLR4) 0.1 ug/mL,0.989
same,NF-kB SEAP reporter activity,RAW-Dual [2]; [6],0.999
same,NF-kB SEAP reporter activity,RAW-Dual [2]; [7],1.09
same,NF-kB SEAP reporter activity,RAW-Dual [2]; [8],0.921
CC1CCOC2Cn3cc(C(=O)NCc4ccc(F)cc4F)c(=O)c(O)c3C(=O)N12 (centres undefined) (library stock concentration (final ~1000-fold dilution): 2 mM),NF-kB SEAP reporter activity,RAW-Dual [2]; agonist: LPS (TLR4) 0.1 ug/mL,1.23
same,NF-kB SEAP reporter activity,RAW-Dual [2]; [6],0.967
same,NF-kB SEAP reporter activity,RAW-Dual [2]; [7],0.958
same,NF-kB SEAP reporter activity,RAW-Dual [2]; [8],0.873
CCOC(=O)C(CCc1ccccc1)NC1CCc2ccccc2N(CC(=O)O)C1=O.Cl (centres undefined),NF-kB SEAP reporter activity,RAW-Dual [1]; [9],0.99
same,NF-kB SEAP reporter activity,RAW-Dual [1]; [10],0.958
CCOC(=O)C(CCc1ccccc1)NC1CCc2ccccc2N(CC(=O)O)C1=O.Cl (centres undefined) (library stock concentration (final ~1000-fold dilution): 10 mM),NF-kB SEAP reporter activity,RAW-Dual [2]; agonist: LPS (TLR4) 0.1 ug/mL,0.997
same,NF-kB SEAP reporter activity,RAW-Dual [2]; [6],0.98
same,NF-kB SEAP reporter activity,RAW-Dual [2]; [7],1.03
same,NF-kB SEAP reporter activity,RAW-Dual [2]; [8],0.994
